According to PubChem BioAssay (NCATS):
Results filed as inconclusive are left out. Values without a mark were called inactive. Activity calls are given as the source filed them. The call rests on the fitted dose curve.

These molecules were tested against Peroxisome proliferator-activated receptor delta (Homo sapiens) (UniProt Q03181) (assay: qHTS assay for small molecule agonists of peroxisome proliferator-activated receptor delta signaling (AID 588534;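 further: 0% = DMSO basal wells and 100% = positive control agonist at 10 µM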)). Details: HEK293T PPARdelta-UAS-bla, beta-lactamase ratio, 18 h; series mostly up to 76.7 µM; activation: at the top concentration.
Sequence of Peroxisome proliferator-activated receptor delta (Homo sapiens) (Q03181 whole entry, looked up): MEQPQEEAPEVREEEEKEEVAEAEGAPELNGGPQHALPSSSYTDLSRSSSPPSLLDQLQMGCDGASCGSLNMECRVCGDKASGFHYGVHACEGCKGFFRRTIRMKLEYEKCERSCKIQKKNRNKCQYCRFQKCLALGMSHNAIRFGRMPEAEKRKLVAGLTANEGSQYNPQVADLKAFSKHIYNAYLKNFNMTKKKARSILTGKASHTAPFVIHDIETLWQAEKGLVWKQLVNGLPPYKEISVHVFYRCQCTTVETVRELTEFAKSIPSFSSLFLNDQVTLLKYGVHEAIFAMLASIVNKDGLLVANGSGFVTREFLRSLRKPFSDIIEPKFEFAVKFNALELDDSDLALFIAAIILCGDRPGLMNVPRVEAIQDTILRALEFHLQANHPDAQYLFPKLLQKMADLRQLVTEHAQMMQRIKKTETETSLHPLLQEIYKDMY
How it was run: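 Fluorescence from CCF4 substrate cleavage by beta-lactamase reporter, read 2 hrs at RT, measured agonist activity. Compounds were tested with 18 hrs exposure at 37 C. Concentration-response data fitted to Hill equation.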

Q: With `C[C@]12CC[C@@H]3c4ccc(O)cc4CC[C@H]3[C@@H]1CC[C@H]2O` as the molecule, how does the “activation” value read?
A: Its value is 0.988%.

Q: Which “activation” value does the source give for `OC(CCl)CCl` here?
A: Its value is 9.83%.

Q: For `CCCCCCCCCCCCCCN`, which “activation” value is on record?
A: Its value is 3.06%.

Q: `C/C=C/C=C/C=O` was tested. Which “activation” value did it give?
A: The value was 9.83%.

Q: `c1ccc2n[nH]nc2c1` was tested. Which “activation” value did it give?
A: Its value is 3.95%.

Q: With `Cc1cccc2cccnc12` as the molecule, how does the “activation” value read?
A: Its value is 8.6%.

Q: `COc1ccc(N)c(OC)c1` was tested. Which “activation” value did it give?
A: The value was -5.72%.

Q: `CCCC=O` was tested. Which “activation” value did it give?
A: Its value is 3.07%.

Q: How did the “activation” value turn out when `C=C(C)C(=O)OCC[N+](C)(C)C` was run?
A: Its value is -2.08%.

Q: With `CCCCOC(=O)c1ccccc1` as the molecule, how does the “activation” value read?
A: The value was 0.106%.

Q: For `CC(C)(O)CCC(C)(C)O`, which “activation” value is on record?
A: The value was 0.668%.

Q: `Nc1ccc(F)cc1F` was tested. Which “activation” value did it give?
A: Its value is 0.773%.

Q: With `c1cc2c3c(c1)ccc1cccc(c13)C2` as the molecule, how does the “activation” value read?
A: The value was 4.33%.

Q: `C=Cc1ccccn1` was tested. Which “activation” value did it give?
A: Its value is 5.39%.

Q: For `CCCCN(CCCC)CCCC`, which “activation” value is on record?
A: The value was -2.53%.

Q: How did the “activation” value turn out when `Cc1ccc(C(C)(C)C)cc1` was run?
A: The value was 1.93%.

Q: For `O=C1CCC(C2CCCCC2)CC1`, which “activation” value is on record?
A: Its value is 1.85%.

Q: With `O=[N+]([O-])c1cccc(Cl)c1` as the molecule, how does the “activation” value read?
A: Its value is -6.37%.

Q: With `CC(=O)c1c(C)c([N+](=O)[O-])c(C(C)(C)C)c([N+](=O)[O-])c1C` as the molecule, how does the “activation” value read?
A: Its value is 8.92%.

Q: Which “activation” value does the source give for `CC(C)Nc1ccccc1` here?
A: The value was 11.5%.

Q: How did the “activation” value turn out when `O=Cc1c(Cl)cccc1Cl` was run?
A: The value was 3.52%.

Q: With `OC1CCCCCCCCCCC1` as the molecule, how does the “activation” value read?
A: Its value is 1.76%.

Q: `O=C(O)c1cccc([N+](=O)[O-])c1` was tested. Which outcome did it give?
A: Its outcome is “inactive”.

Q: For `O=C(O)c1cc(Cl)cc(Cl)c1`, which “activation” value is on record?
A: Its value is 10.7%.

Q: Which “activation” value does the source give for `C=CC(=O)NC(C)(C)CS(=O)(=O)O` here?
A: The value was -4.31%.

Q: For `O=Cc1ccc(Cl)cc1`, which “activation” value is on record?
A: The value was 6.39%.

Q: For `CC1=CC2C3CC(C=C3C)C2C1` (configuration not stated), which “activation” value is on record?
A: The value was 3.19%.

Q: For `CC12CCC(CC1=O)C2(C)C` (configuration not stated), which outcome is on record?
A: The outcome was “inactive”.

Q: For `C=CCOC(=O)CC(C)C`, which “activation” value is on record?
A: The value was -6.24%.

Q: How did the “activation” value turn out when `COC(=O)CS` was run?
A: Its value is 3.74%.

Q: Which “activation” value does the source give for `CCCCC/C=C\C/C=C\CCCCCCCC(=O)O` here?
A: The value was 3.06%.

Q: For `CCCCCCCC/C=C\CCCCCCCC(=O)OC`, which “activation” value is on record?
A: The value was 2.62%.
